Test results published in PubChem BioAssay AID1159580 (chemical genetic matrix, 2015).
Where “and” joins values, the source holds several entries; their conditions need not be identical. Equal values may be shown once. The whole screen tested about 5,500 compounds, of which about 2,000 (36%) were called active. Another 18% or so got no clear call; they are omitted. Cut-off read from the data, not from the text of the source: active = normalized growth mostly below about 0.91 (no sharp cut-off); inconclusive = no clear call, values can overlap the other calls; inactive = mostly above about 0.92. Some of the results follow.

Experiment: chemical genetic growth profiling, strain panel (AID 1159580);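 note: tested at 20 µM; growth read once vehicle control cultures reached saturation at 30 °C; 1 = growth at the plate median or of vehicle wells; lower values mean less growth of the strain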
Conditions: S. cerevisiae deletion strains, growth OD

Measured: normalized growth

C=CC(C1=CC(=O)C(OC)=CC1=O)c1ccc(O)cc1 (configuration not stated)
inactive: locus YAL013W, strain DEP1, active compounds read low 1.04 | locus YAL021C, strain ccr4, active compounds read low 1.03 | locus YAL026C, strain drs2, active compounds read low 0.977 | locus YAL030W, strain snc1, active compounds read low 1.01 | locus YBL061C, strain skt5, active compounds read low 0.996 | locus YBR009C, strain hhf1, active compounds read low 0.99 | locus YBR021W, strain FUR4, active compounds read low 1.04 | locus YBR023C, strain chs3, active compounds read low 0.992 | locus YBR171W, strain sec66, active compounds read low 1.02 | locus YBR229C, strain ROT2, active compounds read low 0.945 | locus YBR231C, strain swc5, active compounds read low 0.989 | locus YBR279W, strain paf1, active compounds read low 1 | locus YCL011C, strain gbp2, active compounds read low 0.998 | locus YCL016C, strain dcc1, active compounds read low 0.99 | locus YCL029C, strain bik1, active compounds read low 0.987 | locus YCL069W, strain vba3, active compounds read low 1.01 | locus YCR088W, strain abp1, active compounds read low 1.02 | locus YDL005C, strain med2, active compounds read low 0.999 | locus YDL035C, strain GPR1, active compounds read low 0.974 | locus YDL040C, strain nat1, active compounds read low 0.999 | locus YDL074C, strain BRE1, active compounds read low 0.987 | locus YDL101C, strain DUN1, active compounds read low 0.986 | locus YDL185W, strain tfp1, active compounds read low 0.944 | locus YDL192W, strain arf1, active compounds read low 0.981 | locus YDR001C, strain nth1, active compounds read low 1.01 | locus YDR069C, strain doa4, active compounds read low 0.991 | locus YDR101C, strain arx1, active compounds read low 0.991 | locus YDR137W, strain rgp1, active compounds read low 0.989 | locus YDR150W, strain NUM1, active compounds read low 1.01 | locus YDR159W, strain sac3, active compounds read low 0.94 | locus YDR162C, strain NBP2, active compounds read low 0.942 | locus YDR195W, strain ref2 1.03 | locus YDR297W, strain sur2, active compounds read low 0.986 | locus YDR318W, strain mcm21, active compounds read low 0.953 | locus YDR334W, strain swr1, active compounds read low 1.02 | locus YDR335W, strain msn5, active compounds read low 1.01 | locus YDR388W, active compounds read low 0.964 | locus YDR392W, strain spt3, active compounds read low 0.825 | locus YDR502C, strain sam2, active compounds read low 0.967 | locus YEL003W, strain gim4, active compounds read low 0.979 | locus YEL037C, strain rad23, active compounds read low 1.01 | locus YEL061C, strain CIN8 (second series), active compounds read low 1.01 | locus YEL061C, strain CIN8, active compounds read low 0.992 | locus YER015W, strain faa2, active compounds read low 0.995 | locus YER016W, strain bim1, active compounds read low 1 | locus YER110C, active compounds read low 0.927 | locus YER111C, strain swi4, active compounds read low 0.998 | locus YER155C, strain BEM2 (second series), active compounds read low 0.891 | locus YER155C, strain BEM2, active compounds read low 1 | locus YER167W, strain BCK2, active compounds read low 0.973 | locus YFR010W, strain ubp6, active compounds read low 0.998 | locus YGL078C, strain dbp3, active compounds read low 0.985 | locus YGL086W, strain mad1, active compounds read low 1 | locus YGL167C, strain pmr1, active compounds read low 1.01 | locus YGL173C, strain kem1, active compounds read low 0.997 | locus YGL227W, strain vid30, active compounds read low 0.999 | locus YGL240W, strain doc1, active compounds read low 0.972 | locus YGL248W, strain PDE1, active compounds read low 0.992 | locus YGL253W, strain hxk2, active compounds read low 1.02 | locus YGR078C, strain PAC10, active compounds read low 1.01 | locus YGR135W, strain pre9, active compounds read low 0.963 | locus YGR252W, strain gcn5, active compounds read low 0.904 | locus YHR013C, strain ard1, active compounds read low 1.02 | locus YHR027C, strain rpn1, active compounds read low 0.995 | locus YHR030C, strain SLT2, active compounds read low 0.98 and 1.04 | locus YHR079C, strain IRE1 (second series), active compounds read low 0.982 | locus YHR079C, strain IRE1, active compounds read low 1.01 | locus YHR094C, strain hxt1, active compounds read low 0.96 | locus YHR129C, strain ARP1, active compounds read low 0.991 | locus YHR142W, strain chs7, active compounds read low 1.01 | locus YHR200W, strain rpn10, active compounds read low 0.965 | locus YIL066C, strain RNR3, active compounds read low 0.92 | locus YIL073C, strain SPO22, active compounds read low 0.964 | locus YIL125W, strain kgd1, active compounds read low 0.987 | locus YIR030C, strain dcg1, active compounds read low 0.991 | locus YJL092W, strain hpr5, active compounds read low 1 | locus YJL095W, strain BCK1 (second series), active compounds read low 0.998 | locus YJL095W, strain BCK1, active compounds read low 1.03 and 1.06 | locus YJL115W, strain asf1, active compounds read low 1.02 | locus YJL129C, strain trk1, active compounds read low 1.03 | locus YJL134W, strain LCB3, active compounds read low 0.978 | locus YJL154C, strain vps35, active compounds read low 1.01 | locus YJL164C, strain tpk1, active compounds read low 0.987 | locus YJL166W, strain qcr8, active compounds read low 1 | locus YJL168C, strain set2, active compounds read low 0.984 | locus YJL187C, strain SWE1 (second series), active compounds read low 0.997 | locus YJL187C, strain SWE1, active compounds read low 1 | locus YJR043C, strain POL32, active compounds read low 0.941 | locus YJR066W, strain TOR1, active compounds read low 0.983 | locus YJR075W, strain HOC1, active compounds read low 1.01 | locus YKL009W, strain mrt4, active compounds read low 0.957 | locus YKL068W, active compounds read low 0.971 | locus YKL085W, strain MDH1 (second series), active compounds read low 0.987 | locus YKL085W, strain MDH1, active compounds read low 0.987 | locus YKL160W, strain elf1, active compounds read low 0.985 | locus YKL190W, strain CNB1, active compounds read low 1.01 | locus YKR001C, strain vps1, active compounds read low 0.966 | locus YKR026C, strain gcn3, active compounds read low 1.01 | locus YKR091W, strain srl3, active compounds read low 1.01 | locus YLL001W, strain dnm1, active compounds read low 0.958 | locus YLL026W, active compounds read low 1 | locus YLL041C, strain sdh2, active compounds read low 1.01 | locus YLR027C, strain aat2, active compounds read low 1 | locus YLR039C, strain RIC1, active compounds read low 1.02 | locus YLR058C, strain SHM2, active compounds read low 0.925 | locus YLR102C, strain apc9, active compounds read low 0.984 | locus YLR113W, strain HOG1, active compounds read low 0.967 | locus YLR221C, strain rsa3, active compounds read low 0.989 | locus YLR258W, strain gsy2, active compounds read low 1.01 | locus YLR262C, strain YPT6 (second series), active compounds read low 0.996 | locus YLR262C, strain YPT6, active compounds read low 1.01 | locus YLR268W, strain sec22, active compounds read low 1.01 | locus YLR320W, strain mms22, active compounds read low 0.988 | locus YLR330W, strain CHS5, active compounds read low 1 | locus YLR342W, strain FKS1 (second series), active compounds read low 0.935 | locus YLR342W, strain FKS1, active compounds read low 0.987 | locus YLR357W, strain rsc2, active compounds read low 0.993 | locus YLR370C, strain arc18, active compounds read low 1.01 | locus YLR371W, strain rom2, active compounds read low 0.965 | locus YLR384C, strain iki3, active compounds read low 1.03 | locus YLR418C, strain cdc73, active compounds read low 0.933 | locus YML016C, strain PPZ1, active compounds read low 0.976 | locus YML032C, strain rad52, active compounds read low 0.947 | locus YML120C, strain ndi1, active compounds read low 1 | locus YML124C, strain tub3, active compounds read low 0.99 | locus YMR058W, strain fet3, active compounds read low 1.01 | locus YMR078C, strain ctf18, active compounds read low 0.989 | locus YMR125W, strain sto1, active compounds read low 1.02 | locus YMR129W, active compounds read low 1 | locus YMR205C, strain PFK2, active compounds read low 0.992 | locus YMR223W, strain ubp8, active compounds read low 0.967 | locus YMR231W, strain pep5, active compounds read low 1.01 | locus YMR263W, strain SAP30, active compounds read low 1.01 | locus YMR307W, strain GAS1, active compounds read low 1.06 | locus YNL067W, strain RPL9B, active compounds read low 1.06 | locus YNL071W, strain lat1, active compounds read low 1.01 | locus YNL153C, strain GIM3, active compounds read low 1.01 | locus YNL183C, strain NPR1, active compounds read low 0.983 | locus YNL209W, strain ssb2, active compounds read low 0.994 | locus YNL233W, strain BNI4, active compounds read low 1.01 | locus YNL248C, strain rpa49, active compounds read low 1 | locus YNL250W, strain rad50, active compounds read low 0.98 | locus YNL271C, strain bni1, active compounds read low 0.99 | locus YNL298W, strain CLA4, active compounds read low 0.961 | locus YNL307C, strain MCK1, active compounds read low 0.969 | locus YNL322C, strain KRE1 (second series), active compounds read low 0.981 | locus YNL322C, strain KRE1, active compounds read low 0.994 | locus YNR049C, strain mso1, active compounds read low 1.01 | locus YNR052C, strain pop2, active compounds read low 0.981 | locus YOL012C, strain htz1 1.04 | locus YOL147C, strain pex11, active compounds read low 0.969 | locus YOR001W, strain rrp6, active compounds read low 0.986 | locus YOR061W, strain CKA2, active compounds read low 0.954 | locus YOR069W, strain VPS5, active compounds read low 0.986 | locus YOR070C, strain gyp1, active compounds read low 0.982 | locus YOR080W, strain dia2, active compounds read low 0.992 | locus YOR083W, strain WHI5, active compounds read low 0.977 | locus YOR106W, strain vam3, active compounds read low 0.989 | locus YOR136W, strain idh2, active compounds read low 0.976 | locus YOR144C, strain elg1, active compounds read low 0.98 | locus YOR184W, strain ser1, active compounds read low 0.941 | locus YOR231W, strain MKK1, active compounds read low 1.03 | locus YOR265W, strain rbl2, active compounds read low 1 | locus YOR270C, strain vph1, active compounds read low 1.02 | locus YOR290C, strain snf2, active compounds read low 0.984 | locus YOR316C, strain cot1, active compounds read low 0.982 | locus YPL051W, strain arl3, active compounds read low 0.979 | locus YPL078C, strain atp4, active compounds read low 0.98 | locus YPL106C, strain sse1, active compounds read low 1.01 | locus YPL240C, strain hsp82, active compounds read low 1.01 | locus YPL241C, strain CIN2, active compounds read low 0.983 | locus YPL256C, strain CLN2, active compounds read low 1.06 | locus YPR119W, strain clb2, active compounds read low 0.99 | locus YPR141C, strain kar3, active compounds read low 0.984 | locus YPR163C, strain tif3, active compounds read low 0.979 | locus YPR167C, strain met16, active compounds read low 0.974 | strain wtn01, active compounds read low 0.994
